# Hit rate of the full screen: of about 320,000 compounds, about 2,800 (0.88%) were called active.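 How the source made its calls: active means inhibition above the mean inhibition of all tested compounds plus 3 SD, computed separately for each screening campaign (cut at about 15% in these data); inactive means the rest.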 The sample as a whole holds a higher share of actives than the screen did.
# Target: Serine/threonine-protein phosphatase PP1-alpha catalytic subunit (Homo sapiens) (UniProt P62136)
# Sequence (P62136 whole entry, looked up): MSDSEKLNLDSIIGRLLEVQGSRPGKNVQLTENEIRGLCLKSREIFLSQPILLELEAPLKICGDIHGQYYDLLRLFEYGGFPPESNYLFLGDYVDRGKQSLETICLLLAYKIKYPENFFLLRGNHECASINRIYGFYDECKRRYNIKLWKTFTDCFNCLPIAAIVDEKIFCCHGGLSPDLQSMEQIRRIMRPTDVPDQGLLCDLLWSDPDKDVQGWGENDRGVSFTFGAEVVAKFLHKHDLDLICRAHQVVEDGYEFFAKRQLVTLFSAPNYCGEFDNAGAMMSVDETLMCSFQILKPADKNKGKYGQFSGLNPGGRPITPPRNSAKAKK
# Assay: inhibition of human PP1 catalytic subunit – biochemical, fluorescence, OMFP substrate, single point, counter-screen for PP5 inhibitor project, primary screen (AID 2235)
# Details: purified PP1alpha, at 6.7 µM, active compounds read high
row,SMILES,inhibition
1,COc1ccc(-c2cc(C(F)(F)F)n3nc(C(=O)N4CCOCC4)c(Cl)c3n2)cc1,-1.63% (inactive)
2,O=C(NCc1cccs1)c1cc(-c2ccccn2)nc2ccc(Br)cc12,0.34% (inactive)
3,O=C(CCCN1C(=O)/C(=C/c2cccs2)SC1=S)Nc1ccc(O)cc1,-0.73% (inactive)
4,O=C(Nc1ccc(S(=O)(=O)Nc2nccs2)cc1)c1cc(=O)[nH]c2ccccc12,0.73% (inactive)
5,O=C1NN(c2ccccc2)C(=O)/C1=C/c1ccc(-c2cccc(C(=O)O)c2)o1,5.88% (inactive)
6,COc1ccc(C2C(C(C)=O)=C(O)C(=O)N2CCc2c[nH]c3ccccc23)cc1 (stereo not drawn),18.3% (active)
7,CCCCn1c(SCc2ncc(-c3ccccc3)o2)nc2cc(S(N)(=O)=O)ccc21,17.9% (active)
8,Cc1cccc(Nc2nnc(SCC(=O)c3c(N)n(C4CC4)c(=O)[nH]c3=O)s2)c1C,-0.71% (inactive)
9,CN(C)[C@@H]1C(=O)C(C(N)=O)=C(O)[C@@]2(O)C(=O)C3=C(O)c4c(O)ccc(Cl)c4[C@@H](O)[C@H]3C[C@@H]12,5.56% (inactive)
10,Cc1cc(C(=O)CCl)c(C)n1CC1COc2ccccc2O1 (stereo not drawn),-1.57% (inactive)
11,CCN(CC)Cc1c(C(=O)N/N=C/c2cccc(OCc3ccc(F)cc3)c2)nnn1-c1nonc1N,-5.41% (inactive)
12,Cc1ccc(Oc2nc3ccccc3n3c(C)nnc23)cc1,-3.88% (inactive)
13,COc1ccc(CCNC(=O)COC(=O)c2ccc[nH]c2=O)cc1,-2.04% (inactive)
14,C/C(CC(O)(/C=N/O)c1ccccc1)=N\O (stereo not drawn),31.4% (active)
15,Cc1nnc(NC(=O)CCC(=O)N2CCC(C)CC2)s1,-0.54% (inactive)
16,COc1ccccc1N1CCN(S(=O)(=O)c2ccc3c(c2)NC(=O)CS3)CC1,5.88% (inactive)
17,Clc1ccc(-n2nnnc2-c2cnc(-c3ccccn3)nc2-c2cccs2)cc1,75.5% (active)
18,CCOc1ccc(C)cc1S(=O)(=O)NC1CCCCCC1,0.47% (inactive)
19,C=CCOC(=O)C1=C[C@@H](c2ccc3c(c2)OCO3)C[C@@H](OCCCCO)O1,5.48% (inactive)
20,Cc1cc(C)nc(-n2nc(C)cc2NC(=O)c2ccc(F)cc2F)n1,-0.61% (inactive)

row,SMILES,inhibition
1,O/N=C(\c1ccc2c(c1)OCCO2)C1CCCCC1,0.46% (inactive)
2,CCn1c(COc2cccc(OC)c2)nnc1SCC(=O)N1CCOCC1,-1.11% (inactive)
3,Cc1ccc(-c2noc(CSc3nnnn3-c3ccccc3)n2)cc1,0.28% (inactive)
4,COc1cc(C(C(=O)NC2CCCC2)N(Cc2ccccc2)C(=O)c2snc(C(N)=O)c2N)ccc1O (stereo not drawn),-0.55% (inactive)
5,CC(=O)c1c(C)[nH]c(C(=O)OCC(=O)Nc2sc3c(c2C#N)CCCC3)c1C,8.8% (inactive)
6,CCCc1ccc(OCC(=O)NNC(=S)NC(=O)c2ccco2)cc1,18.6% (active)
7,O=C(Nc1ccc(S(=O)(=O)Nc2nccs2)cc1)c1cc(-c2ccncc2)nc2ccccc12,27.5% (active)
8,COC(=O)Cc1cc(=O)n(-c2nc3ccccc3s2)[nH]1,19.6% (active)
9,NNC(=O)c1cnn(-c2ccccc2)c1C(F)(F)F,0.34% (inactive)
10,Cc1nnc(NC(=O)/C=C/c2ccco2)s1,-3.35% (inactive)
11,O=C(NCc1ccc2c(c1)OCO2)c1cc(F)c(F)cc1Cl,2.6% (inactive)
12,CCCN(CC(=O)Nc1ccc(OC)c(OC)c1)CC(=O)Nc1ccc(F)c(F)c1F,-0.52% (inactive)
13,CCc1ccc(CNC(=O)C2CCN(c3nnc(C)c4c(C)n(-c5ccc(C)cc5)nc34)CC2)cc1,16.5% (active)
14,O=C(CSc1nnnn1-c1ccc(O)cc1)N1N=C(c2ccc3ccccc3c2)CC1c1ccccc1 (stereo not drawn),-3.09% (inactive)
15,Cc1cc(S(=O)(=O)NCC(C)C)ccc1OCC(=O)NC1CC1,-3.62% (inactive)
16,CN1C(=O)/C(=C\c2ccc(-c3ccccc3)o2)SC1=S,-2.09% (inactive)
17,O=C(CN1C(=O)NC(Cc2ccccc2)(Cc2ccccc2)C1=O)NCC1CCCCC1,-3.39% (inactive)
18,N=c1c2c(-c3ccccc3)c(-c3ccccc3)n(Cc3ccccc3)c2ncn1CCCO,7.81% (inactive)
19,NS(=O)(=O)c1ccc(NC(=S)Nc2ccc(Br)c(Cl)c2)cc1,0.34% (inactive)
20,Cc1nc(Cl)cc(N/N=C/c2ccccc2)n1,-6.15% (inactive)

row,SMILES,inhibition
1,COc1cc(NC(=O)COC(=O)c2cnc(C)cn2)c(C)cc1[N+](=O)[O-],-3.47% (inactive)
2,Cc1ccc(OCC(=O)Nc2ccc(-c3nnc(-c4ccco4)o3)cc2)cc1,24.5% (active)
3,Cc1c(CC(=O)N2CCN(C(=O)C3COc4ccccc4O3)CC2)c(=O)oc2c(O)c(O)ccc12 (stereo not drawn),3.96% (inactive)
4,N#Cc1c(-c2ccccc2)nc(SCc2ccc([N+](=O)[O-])cc2)[nH]c1=O,9.45% (inactive)
5,COc1ccc(C(=O)c2c3ccc([N+](=O)[O-])cc3[n+]([O-])n2CCCN)cc1,5.14% (inactive)
6,CC(C)c1cc(C(N)=O)c(NC(=O)c2cccc(COc3ccc(Br)cc3)c2)s1,6.73% (inactive)
7,O=C(CSc1nc2ccccc2[nH]1)N/N=C/C=C\c1ccccc1[N+](=O)[O-],-2.41% (inactive)
8,Clc1ccccc1CSc1nnc(-c2ccco2)c(-c2ccco2)n1,24.6% (active)
9,C=CCN(CC=C)S(=O)(=O)c1ccc(C(=O)Nc2sc3c(c2C(N)=O)CCCCC3)cc1,-0.71% (inactive)
10,COc1ccc(-c2nn(-c3ccccc3)cc2/C=C\C(=O)Nc2ccc(C(=O)O)cc2)cc1,23.8% (active)
11,Cc1ccc(OCCC(=O)OCC(=O)N2c3ccccc3NC(=O)C2(C)C)cc1,0.61% (inactive)
12,COc1ccc(C2C(C(C)=O)=C(O)C(=O)N2c2nccs2)cc1 (stereo not drawn),-3.06% (inactive)
13,CCCCn1c(SCC(=O)N2CCC(C(=O)OCC)CC2)nc2cc(S(N)(=O)=O)ccc21,-5.51% (inactive)
14,C#CCOCCOCCOCCNc1nc(N2CCN(C(=O)Cn3cc(CCCCN)nn3)CC2)nc(N2CCN(C(=O)[C@H](CCCCN)n3cc(CCC(=O)O)nn3)CC2)n1,-0.58% (inactive)
15,Cc1c(-c2nn(C)c(=O)c3ccccc23)oc2ccc(F)cc2c1=O,3.07% (inactive)
16,CCCN(CCC)CCCNC(=O)CNC(=O)c1nn(-c2ccc(OC)cc2)c(=O)c2ccccc12,-4.54% (inactive)
17,Cc1ccc(Nc2nc(CSc3nnnn3-c3ccccc3)cc(=O)[nH]2)cc1,37.6% (active)
18,CC1=C(C(N)=O)C(c2ccc(Br)cc2)n2ncnc2N1 (stereo not drawn),1.51% (inactive)

# From PubChem BioAssay AID2235 (The Scripps Research Institute Molecular Screening Center, 2010)
